Results taken from the supplement of paper PMC6555819.

Legend:
Test in all cases: PBM binding z-score (relative to random genomic background probes); higher = stronger binding; sequences stand for … in GC…GCGATTGACAGCGTAGAATGAAGG
[1] = test system: FXR:RXRa (NR concentration 270 nM, RXRa partner concentration 90 nM)
In short: (§1)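 Random background probes are the reference for binding z-scores. These scores derive from regression-normalized fluorescence on custom Agilent 4×180K protein-binding microarrays incubated 1 h with ligand-free nuclear receptor dimers. Binding was detected with antibodies against each partner (one per run).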

[2] = test system: LXRa:RXRa (NR concentration 270 nM, RXRa partner concentration 90 nM)
In short: as §1

[3] = test system: LXRa homodimer (NR concentration 270 nM)
In short: as §1

[4] = test system: LXRb:RXRa (NR concentration 270 nM, RXRa partner concentration 90 nM)
In short: as §1

[5] = test system: LXRb homodimer (NR concentration 270 nM)
In short: as §1

[6] = test system: PPARa:RXRa (NR concentration 270 nM, RXRa partner concentration 90 nM)
In short: as §1

[7] = test system: PPARg:RXRa (NR concentration 180 nM, RXRa partner concentration 90 nM)
In short: as §1

[8] = test system: PPARg:RXRa 270nM:90nM, anti-RXR (NR concentration 270 nM, RXRa partner concentration 90 nM)
In short: as §1

[9] = test system: PPARg:RXRa 30nM:10nM, anti-RXR (NR concentration 30 nM, RXRa partner concentration 10 nM)
In short: as §1

[10] = test system: PPARg:RXRa 90nM:30nM, anti-RXR (NR concentration 90 nM, RXRa partner concentration 30 nM)
In short: as §1

[11] = test system: PPARg:RXRa DBDmut IVT, anti-RXR (DBD mutation: RXRa K156A/R161A, NR concentration 270 nM, RXRa partner concentration 90 nM)
In short: as §1

[12] = test system: PPARg:RXRa IVT, anti-PPARg (NR concentration 270 nM, RXRa partner concentration 90 nM)
In short: as §1

[13] = test system: PPARg DBDmut IVT, anti-PPARg (DBD mutation: PPARg1 K132A/R137A, NR concentration 270 nM)
In short: as §1

[14] = test system: PPARg homodimer (NR concentration 180 nM)
In short: as §1

[15] = test system: PXR:RXRa (NR concentration 270 nM, RXRa partner concentration 90 nM)
In short: as §1

[16] = test system: PXR homodimer (NR concentration 270 nM)
In short: as §1

[17] = test system: RARa:RXR (NR concentration 270 nM, RXRa partner concentration 90 nM)
In short: as §1

[18] = test system: RARa homodimer (NR concentration 270 nM)
In short: as §1

[19] = test system: RARb:RXRa (NR concentration 270 nM, RXRa partner concentration 90 nM)
In short: as §1

| Sequence | PBM binding z-score [1] | PBM binding z-score [2] | PBM binding z-score [3] | PBM binding z-score [4] | PBM binding z-score [5] | PBM binding z-score [6] | PBM binding z-score [7] | PBM binding z-score [8] | PBM binding z-score [9] | PBM binding z-score [10] | PBM binding z-score [11] | PBM binding z-score [12] | PBM binding z-score [13] | PBM binding z-score [14] | PBM binding z-score [15] | PBM binding z-score [16] | PBM binding z-score [17] | PBM binding z-score [18] | PBM binding z-score [19] |
| --- | --- | --- | --- | --- | --- | --- | --- | --- | --- | --- | --- | --- | --- | --- | --- | --- | --- | --- | --- |
| CGAATTAGGTCACCAGGACAGTGAAGAGGTTGGA | 4.43 | 2.73 | 0.379 | 2.04 | -0.0787 | 5.25 | 8.25 | 6.75 | 4.82 | 6.53 | 8.17 | 8.71 | 2.04 | 2.36 | 1.78 | 0.578 | 2.92 | 0.711 | 4.52 |
| CGAACTAGGTCAACAGGACAGTGAAGAGGTTGGA | 3.71 | 2.37 | 0.16 | 1.55 | -0.34 | 4.7 | 7.52 | 6.53 | 4.22 | 6.18 | 8.18 | 8.23 | 0.713 | 1.93 | 1.28 | 0.261 | 2.27 | 0.467 | 4.23 |
| ATATGTAGGTTAGGGTCATTCGGAAAGTAGGGAA | 5.03 | 4.43 | 1.22 | 4.4 | 1.67 | 5.83 | 7.56 | 6.42 | 4.48 | 6.36 | 6.55 | 6.85 | 4.65 | 3.85 | 4.53 | 1.88 | 4.88 | 2.27 | 3.43 |
| CGAACTAGGTCCAAGGACAGTGAAAGGCGACGTA | -0.44 | -0.748 | -0.421 | -0.931 | -1.24 | 0.459 | 1.53 | 2.19 | 0.583 | 1.69 | 0.968 | 1.2 | -0.593 | -0.32 | -0.326 | -0.337 | -0.0342 | -0.625 | 0.398 |
| ATATATAGGTTAGGGTCATTCAGAAAGTAGGGAA | 5.26 | 4.34 | 1.79 | 4.71 | 2.26 | 5.6 | 8.16 | 6.57 | 4.73 | 6.58 | 6.92 | 6.72 | 2.87 | 4.26 | 4.79 | 2.81 | 5.43 | 2.83 | 3.58 |
| CGAACTAGGTCCCCAGGACAGTGAAGAGGTTGGA | -0.407 | -0.759 | -0.417 | -0.926 | -1.3 | 0.171 | 0.418 | 0.762 | -0.453 | 0.0759 | 3.03 | 2.5 | -1.06 | -0.774 | -0.741 | -0.316 | -0.649 | -0.996 | 0.0236 |
| CGAACTAGGTCATCAGGACAGTGAAGAGGTTGGA | 4.1 | 2.56 | 0.124 | 1.44 | -0.279 | 5 | 7.71 | 6.43 | 4.15 | 5.72 | 7.93 | 8.18 | 0.121 | 1.34 | 1.32 | 0.123 | 2.27 | 0.72 | 3.9 |
| CGCACTAGGTCACCAGGACAGTGAAGAGGTTGGA | 3.84 | 2.51 | 0.256 | 1.9 | -0.125 | 4.91 | 8.32 | 6.61 | 4.56 | 6.23 | 8.2 | 8.52 | 2.13 | 1.92 | 1.29 | 0.413 | 2.48 | 0.466 | 4.12 |
